The text below walks through data of paper PMC4242493, “Sequence specificity incompletely defines the genome-wide occupancy of Myc”.

Over roughly 33,000 sequences, “normalized occupancy” has its median near 0.075; the highest 2% begin near 0.095. The sample as a whole holds a higher share of the highest values than the screen did.

MaxL homodimer, sequence (P61244 whole entry): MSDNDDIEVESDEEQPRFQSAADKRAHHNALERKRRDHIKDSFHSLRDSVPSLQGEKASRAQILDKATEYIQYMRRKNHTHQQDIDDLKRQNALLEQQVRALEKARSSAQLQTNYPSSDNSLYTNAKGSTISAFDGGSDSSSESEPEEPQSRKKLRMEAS

The assay concerns the target MaxL homodimer (Homo sapiens, UniProt P61244 1-160). Nature of the assay: universal protein-binding microarray (PBM); PBS-based mixture, 10 nM His-tagged protein dimer, 2% milk, 200 ng/uL BSA, 50 ng/uL salmon testes DNA, 0.02% TX-100; detection with Alexa 488 anti-His antibody;; high values mean tight binding. The following applies: protein: recombinant; tags: C-terminal His-tag (pET21a); chain copies: 2; dsDNA, one strand shown. The method, boiled down:
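A His-tagged protein dimer at 10 nM was incubated on Agilent 4 x 44 K arrays of the 'all 10-mer' universal design, then labelled with 10 ng/μL fluorophore-conjugated anti-His antibody and scanned on a GenePix 4400A. A fluorescence intensity was assigned to each 8-mer. Binding occupancy is each such intensity normalised to that of the highest-ranked one.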
On to CTGAATCC, for which the binding signal is 0.0737 normalized occupancy.

As to GGCATTAC, the binding signal is 0.0758 normalized occupancy.

As for ATAGTGAA, the binding signal is 0.0751 normalized occupancy.

CGACGCTA: the binding signal came out at 0.0724 normalized occupancy.

In the case of ACGGTTAA, the binding signal turned out to be 0.0751 normalized occupancy.

Take TCACCTGA: the binding signal came out at 0.0809 normalized occupancy.

Turning to GAGCGTGA, the binding signal is 0.0923 normalized occupancy.

On to CCCGTGAA, for which the binding signal came to 0.0812 normalized occupancy.

Regarding AGAATGGC, the binding signal turned out to be 0.0756 normalized occupancy.

For AGGTGACC, the binding signal amounted to 0.0766 normalized occupancy.

Consider GTGTGCAA, for which the binding signal stood at 0.0818 normalized occupancy.

With AAAGGACT, the binding signal came out at 0.076 normalized occupancy.

In the case of CATGCCGA, the binding signal was 0.102 normalized occupancy.

As to ACCGTGTG, the binding signal came out at 0.0873 normalized occupancy.

Turning to CAATTATG, the binding signal turned out to be 0.0802 normalized occupancy.

For CGTGCGTC, the binding signal was 0.0896 normalized occupancy.

On to ATTGTCTG, for which the binding signal stood at 0.0774 normalized occupancy.

Consider AACCACAC, for which the binding signal came out at 0.0854 normalized occupancy.

Take ACTCATAC: the binding signal worked out at 0.074 normalized occupancy.

As for CCGCACGC, the binding signal stood at 0.0999 normalized occupancy.

Take GCGTGTCA: the binding signal was found to be 0.0867 normalized occupancy.

For GTTCTCTA, the binding signal amounted to 0.0731 normalized occupancy.

In the case of GTCGTGGA, the binding signal was 0.0856 normalized occupancy.

Regarding CAACGTGC, the binding signal is 0.122 normalized occupancy.

AACGCGGA: the binding signal was 0.0818 normalized occupancy.

AATGCTAG: the binding signal amounted to 0.079 normalized occupancy.

For the sequence ATGAAGCG, the binding signal came out at 0.0749 normalized occupancy.

On to ACATGCCC, for which the binding signal stood at 0.099 normalized occupancy.

Regarding ACATGAAC, the binding signal was found to be 0.0866 normalized occupancy.

Turning to CCATGCGA, the binding signal is 0.1 normalized occupancy.

As for GAGACATA, the binding signal was found to be 0.0802 normalized occupancy.

Consider GATCCGCA, for which the binding signal was determined as 0.0769 normalized occupancy.

Consider GGCATGCA, for which the binding signal was found to be 0.109 normalized occupancy.

On to ATAGGGAT, for which the binding signal came out at 0.0812 normalized occupancy.

As for CCGCGTGA, the binding signal amounted to 0.142 normalized occupancy.

Regarding AAGCTATC, the binding signal is 0.0722 normalized occupancy.

Turning to CTCTCGAA, the binding signal was 0.0729 normalized occupancy.

Consider ACACGAGT, for which the binding signal came to 0.0979 normalized occupancy.

As to AAACACGT, the binding signal is 0.106 normalized occupancy.

Consider GACGCGAC, for which the binding signal was 0.0735 normalized occupancy.

In the case of AGCGTGAT, the binding signal amounted to 0.1 normalized occupancy.

In the case of AATGTGCG, the binding signal was found to be 0.0957 normalized occupancy.

CCACACGA: the binding signal is 0.0959 normalized occupancy.

In the case of AGGCAGTA, the binding signal was found to be 0.0728 normalized occupancy.

Regarding CTAATATA, the binding signal came out at 0.0824 normalized occupancy.

As for CTACGCCA, the binding signal was 0.0777 normalized occupancy.

With CTTGCGTA, the binding signal worked out at 0.0773 normalized occupancy.

As to ATACGCGC, the binding signal worked out at 0.0771 normalized occupancy.

Regarding CCGTGGCC, the binding signal was 0.0738 normalized occupancy.

Turning to ATAACATG, the binding signal worked out at 0.0981 normalized occupancy.

In the case of CAGTTGCA, the binding signal was 0.0721 normalized occupancy.

For the sequence GTGGACCA, the binding signal worked out at 0.0775 normalized occupancy.

With AGGCACAC, the binding signal came to 0.0801 normalized occupancy.

On to GGAGAAGA, for which the binding signal turned out to be 0.0765 normalized occupancy.

For ACTGTTCA, the binding signal amounted to 0.073 normalized occupancy.

For ACCGTGCG, the binding signal was 0.0828 normalized occupancy.

On to AGCATGAC, for which the binding signal came out at 0.0962 normalized occupancy.

Turning to GGGTGTTA, the binding signal came to 0.0779 normalized occupancy.

As for ACATGTAT, the binding signal amounted to 0.102 normalized occupancy.

As for CTATGCAC, the binding signal came out at 0.0874 normalized occupancy.

Take GACGCTTA: the binding signal was found to be 0.0768 normalized occupancy.

For CGTAACGC, the binding signal came to 0.0778 normalized occupancy.

Turning to GTCATGAC, the binding signal was found to be 0.0806 normalized occupancy.

Take AGATGTTG: the binding signal was 0.0819 normalized occupancy.

Take CGTTATAA: the binding signal amounted to 0.079 normalized occupancy.

For the sequence CCACACAC, the binding signal stood at 0.0837 normalized occupancy.

Regarding GACGCATC, the binding signal stood at 0.077 normalized occupancy.

For CGCATCCG, the binding signal was found to be 0.0736 normalized occupancy.

CAGTTATA: the binding signal amounted to 0.0794 normalized occupancy.

With TACGTGCA, the binding signal came to 0.0875 normalized occupancy.

Consider AGTGCATC, for which the binding signal was 0.0772 normalized occupancy.

For CGATGTGC, the binding signal was determined as 0.0807 normalized occupancy.

Take CCCCTTTC: the binding signal was determined as 0.0738 normalized occupancy.

As for AACCTTGT, the binding signal came out at 0.0729 normalized occupancy.

As for ACGCACTA, the binding signal was 0.0766 normalized occupancy.

On to ACACGAGG, for which the binding signal was found to be 0.144 normalized occupancy.

For ACGAACAG, the binding signal was 0.0753 normalized occupancy.

Consider AAGTGGGA, for which the binding signal is 0.0771 normalized occupancy.

Regarding GTGACCCA, the binding signal was determined as 0.0762 normalized occupancy.

Regarding CCACGAAG, the binding signal was 0.0767 normalized occupancy.

Take GCGAACTA: the binding signal stood at 0.0739 normalized occupancy.

Consider ACCCCATG, for which the binding signal was 0.102 normalized occupancy.

Take CCACCTCG: the binding signal worked out at 0.0794 normalized occupancy.

As for ATACGCAC, the binding signal came to 0.0799 normalized occupancy.

For AATTCACA, the binding signal was found to be 0.0775 normalized occupancy.

On to CTGCATTC, for which the binding signal was 0.0735 normalized occupancy.

On to CGAATAGA, for which the binding signal is 0.0736 normalized occupancy.

With AATTAAAT, the binding signal was found to be 0.0748 normalized occupancy.

As for ATAACATA, the binding signal is 0.0882 normalized occupancy.

Take CACACATG: the binding signal came out at 0.136 normalized occupancy.

On to TACGTTGA, for which the binding signal turned out to be 0.082 normalized occupancy.

For GCATGGCC, the binding signal is 0.0963 normalized occupancy.

As to AAATATAC, the binding signal stood at 0.0881 normalized occupancy.

As for ACGTGACG, the binding signal was found to be 0.0972 normalized occupancy.

ACAAATGT: the binding signal was determined as 0.079 normalized occupancy.

For the sequence GAGTGGCC, the binding signal came to 0.073 normalized occupancy.

Consider CACTTTTA, for which the binding signal turned out to be 0.0728 normalized occupancy.

As for CCCATGGA, the binding signal worked out at 0.0846 normalized occupancy.

In the case of CTTGAGTC, the binding signal amounted to 0.0726 normalized occupancy.

Take CTCAACAA: the binding signal was found to be 0.0728 normalized occupancy.

As to ATGTGATG, the binding signal was found to be 0.0968 normalized occupancy.

In the case of AGTACTAA, the binding signal worked out at 0.0769 normalized occupancy.

As to ATGATTGG, the binding signal came out at 0.0808 normalized occupancy.

Take ATCCAGAG: the binding signal is 0.0719 normalized occupancy.

In the case of GCATGCAA, the binding signal stood at 0.0988 normalized occupancy.

Take AAGTGATA: the binding signal stood at 0.0795 normalized occupancy.

Turning to GATGACTA, the binding signal is 0.0757 normalized occupancy.

With GCATGGGA, the binding signal worked out at 0.0967 normalized occupancy.

For CCATGAGC, the binding signal amounted to 0.0818 normalized occupancy.

With CCATGCAC, the binding signal is 0.0969 normalized occupancy.

For the sequence AATATAAG, the binding signal was 0.0817 normalized occupancy.

With ATGTATTC, the binding signal was found to be 0.0814 normalized occupancy.

On to CCGGTGAG, for which the binding signal is 0.0746 normalized occupancy.

CAACCGTA: the binding signal was 0.0753 normalized occupancy.

On to GAATTCTA, for which the binding signal came out at 0.0768 normalized occupancy.

For AACTCGCG, the binding signal was determined as 0.0749 normalized occupancy.

Turning to ACAGCGTG, the binding signal is 0.123 normalized occupancy.

On to GAGGCAGA, for which the binding signal stood at 0.0719 normalized occupancy.

With ATCGTGAC, the binding signal worked out at 0.0839 normalized occupancy.

In the case of CACGCTAC, the binding signal was determined as 0.0972 normalized occupancy.

As to TTACTAAA, the binding signal came to 0.0728 normalized occupancy.

On to AGATGTGC, for which the binding signal was 0.0825 normalized occupancy.

Take GTGTTAAA: the binding signal turned out to be 0.0743 normalized occupancy.

ACAACATG: the binding signal was determined as 0.0952 normalized occupancy.

Consider CATATGAC, for which the binding signal was 0.0954 normalized occupancy.

Turning to AAACATAC, the binding signal was determined as 0.0888 normalized occupancy.

Regarding CGGCAAGC, the binding signal is 0.0718 normalized occupancy.

Take GGAGCCAA: the binding signal was 0.0767 normalized occupancy.

Turning to ACGCGTCC, the binding signal came out at 0.0815 normalized occupancy.

In the case of ACACGATG, the binding signal is 0.0969 normalized occupancy.

Take CAACGTCA: the binding signal stood at 0.0743 normalized occupancy.

Consider CACGCACG, for which the binding signal was found to be 0.096 normalized occupancy.

AATTTGGG: the binding signal was 0.0765 normalized occupancy.

Take AACATCCA: the binding signal amounted to 0.0849 normalized occupancy.

In the case of CCACCATC, the binding signal is 0.0768 normalized occupancy.

As to ATCTCGTA, the binding signal was determined as 0.0765 normalized occupancy.

For the sequence GATGCTCA, the binding signal is 0.0734 normalized occupancy.

In the case of AGTCATGG, the binding signal is 0.0855 normalized occupancy.

For the sequence AGTGTGTA, the binding signal amounted to 0.0806 normalized occupancy.

In the case of AGACCATC, the binding signal is 0.0766 normalized occupancy.

Turning to GCGCATGA, the binding signal worked out at 0.0897 normalized occupancy.

Take CTACACGC: the binding signal was 0.0967 normalized occupancy.

Regarding ATGCTGGC, the binding signal was found to be 0.0864 normalized occupancy.

CACGCGTA: the binding signal came out at 0.121 normalized occupancy.

For AGGCGTCA, the binding signal worked out at 0.0742 normalized occupancy.

For the sequence AAGCATAG, the binding signal was 0.0734 normalized occupancy.

For GTAGGCTA, the binding signal came to 0.0748 normalized occupancy.

In the case of CCCTAATA, the binding signal worked out at 0.0744 normalized occupancy.

For the sequence AATGTGCC, the binding signal was 0.0816 normalized occupancy.

Turning to GAGCGTGC, the binding signal worked out at 0.0887 normalized occupancy.

Take ATGCATCA: the binding signal is 0.0872 normalized occupancy.

In the case of CAAGTGTG, the binding signal came to 0.086 normalized occupancy.

For the sequence ACGTGAGA, the binding signal was determined as 0.0981 normalized occupancy.

Consider ACGAGGCT, for which the binding signal is 0.0805 normalized occupancy.

Take AACATGAA: the binding signal was 0.0878 normalized occupancy.

With CAACGTTA, the binding signal stood at 0.0767 normalized occupancy.

For the sequence CATCGTGC, the binding signal stood at 0.0886 normalized occupancy.

In the case of AGTACACA, the binding signal came to 0.0858 normalized occupancy.

On to CCGTGCAG, for which the binding signal was determined as 0.0778 normalized occupancy.

For AACATGCC, the binding signal came out at 0.089 normalized occupancy.

As for AACCAAGT, the binding signal stood at 0.0721 normalized occupancy.

As to ACCGTACA, the binding signal was 0.0768 normalized occupancy.

For AGTATGCG, the binding signal came out at 0.077 normalized occupancy.

For the sequence GACATGTA, the binding signal was 0.0884 normalized occupancy.

In the case of ATATGCCG, the binding signal came to 0.0773 normalized occupancy.

On to AAGTGTAT, for which the binding signal worked out at 0.0806 normalized occupancy.

In the case of AGTCTCGA, the binding signal worked out at 0.0741 normalized occupancy.

On to CGTGATCA, for which the binding signal stood at 0.0962 normalized occupancy.

For the sequence CCATTCTA, the binding signal was 0.0759 normalized occupancy.

Consider GAGTGAGA, for which the binding signal is 0.0795 normalized occupancy.

Consider CCAGAATC, for which the binding signal is 0.0733 normalized occupancy.

As for GGTACCCA, the binding signal came out at 0.0727 normalized occupancy.
